In PubChem BioAssay (NCATS):
Records with an inconclusive call do not appear. Calls of active or inactive are those of the source. Calls come from the whole dose curve; as a rule, active = well fitted inhibition curve with a large enough effect; inconclusive = small, poorly fitted or top-dose-only effect; inactive = no such curve, though single readings can be large or run the other way.
% is set by controls: 0 for no effect and ±100 for the full control effect.

What follows are molecules tested on Zika virus NS2B-NS3 protease (unlinked complex) (assay: Primary screen GU Rhodamine qHTS for Zika virus inhibitors: Unlinked NS2B-NS3 protease assay (AID 1347159; note: nearly all actives have a fitted effect of over 60% in size)). Details: Recombinant ZIKV NS2B-NS3 protease, Rhodamine110 substrate fluorescence; series mostly up to 107 µM; activity change, negative = inhibition: at the top concentration.
In short: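 Noncovalent NS2B hydrophilic domain/NS3 protease complex (25 nM final) in 10 mM Tris-HCl pH 8.0, 0.01% Tween 20, preincubated 15 min with compounds (up to 114 microM), then 1.5 microM Rhodamine110 substrate. Fluorescence change over 15 min fitted to 4-parameter Hill.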
In the case of `Cc1onc(-c2ccccc2Cl)c1C(=O)N(C)c1ccc(Cl)cc1`, the “activity change, negative = inhibition” value is reported as 4.09% (inactive). For `Nc1c(-c2ccccc2)nc(Cl)c2c(O)n[nH]c(=O)c12`, the “activity change, negative = inhibition” value was -2.53% (inactive). For `C[C@@H]1C[C@@H](O)[C@@]23CO[C@]2(CO)CCC[C@@H]3[C@@]12C[C@@H](c1ccoc1)OC2=O`, the “activity change, negative = inhibition” value was -10.6% (inactive). For `Cc1ncc(NC(=O)c2ccc(CN3CCN(C)CC3)c(C(F)(F)F)c2)cc1Nc1nccc(-c2cccnc2)n1`, the “activity change, negative = inhibition” value was 16.1% (inactive). In the case of `CC[C@H]1OC(=O)[C@H](C)[C@@H](O[C@H]2C[C@@](C)(OC)[C@@H](O)[C@H](C)O2)C(C)[C@@H](O[C@@H]2O[C@H](C)C[C@H](N(C)C)[C@H]2O)[C@](C)(O)C[C@@H](C)CN(C)[C@H](C)[C@@H](O)[C@]1(C)O` (stereo partly specified), the “activity change, negative = inhibition” value is reported as 4.9% (inactive). For `C[C@@H]1C(=O)O[C@H](C)[C@H]1C[C@@H](O)[C@](C)(O)[C@H]1CC[C@@]2(O)C3=CC(=O)[C@@H]4C[C@@H](O)[C@@H](O)C[C@]4(C)C3CC[C@]12C` (stereo partly specified), the “activity change, negative = inhibition” value was 12.8% [at 57.1 µM] (inactive). For `COC(=O)C(CC1(OC(=O)C(C)C)c2ccccc2N2C(=O)C(C)(C)N(O)C21)n1cnc2ccccc2c1=O` (stereo unspecified), the “activity change, negative = inhibition” value was -15.8% [at 57.1 µM] (inactive). `C[C@]1(O)CC[C@@H]2C(C(=O)O)=CO[C@@H](O[C@@H]3O[C@H](CO)[C@@H](O)[C@H](O)[C@H]3O)[C@@H]21` was tested, and the “activity change, negative = inhibition” value was 12.4% (inactive). In the case of `C/C=C1\[C@H](O[C@@H]2O[C@H](CO)[C@@H](O)[C@H](O)[C@H]2O)OC=C(C(=O)OCCc2ccc(O)cc2)[C@H]1CC(=O)OCCc1ccc(O)cc1`, the “activity change, negative = inhibition” value is reported as -10.8% [at 32.5 µM] (inactive). In the case of `Cc1cn2cc(CC(=O)N3CCC4(CC3)CN(Cc3ccc(-n5nccn5)cc3Cl)C4)nc2s1`, the “activity change, negative = inhibition” value is reported as 3.52% (inactive). `O=C(Nc1ccc(N2CCC(C(=O)N3CCOCC3)CC2)cc1)c1cnc(Oc2ccccc2)nc1` was tested, and the “activity change, negative = inhibition” value was -3.62% (inactive). In the case of `COC(=O)[C@@H](NC(=O)[C@H](CC(C)C)NC(=O)N(Cc1ccccc1)C[C@@H](O)[C@H](Cc1ccccc1)NC(=O)OC(C)(C)C)C(C)C`, the activity change, negative = inhibition is reported as 14.8% [at 19.1 µM] (inactive).

The molecules below were run on Zika virus NS2B-NS3 protease (linked construct) (assay: Primary screen NINDS Rhodamine qHTS for Zika virus inhibitors (AID 1347160; note: nearly all actives have a fitted effect of over 55% in size)). Details: purified NS2B-NS3 protease, Rhodamine110 substrate fluorescence; series mostly up to 33.1 µM; activity change, negative = inhibition: at the top concentration.
In short: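 Purified NS2B-NS3 protease with the NS2B hydrophilic domain joined by a flexible linker (25 nM) in 10 mM Tris-HCl pH 8.0, 0.01% Tween 20, preincubated 15 min at RT with compound; Rhodamine110 peptide substrate 1.5 µM; fluorescence change over 15 min; 4-parameter Hill fit.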
In the case of `NC1Nc2ccccc2C1(N)CC1NC(=O)C(Cc2ccccc2)NC(=O)C(Cc2ccccc2)NC1=O` (stereo unspecified), the “activity change, negative = inhibition” value is reported as -25.5% (inactive). `O=C(O)Cc1cn([C@@H]2O[C@H](CO)[C@@H](O)[C@H](O)[C@H]2O[C@@H]2O[C@H](CO)[C@@H](O)[C@H](O)[C@H]2O)c2ccccc12` was tested, and the “activity change, negative = inhibition” value was -23.4% (inactive). For `CC1(C)CC[C@]2(C(=O)O)CC[C@]3(C)C(=CCC4[C@@]5(C)C[C@H](O)[C@H](O[C@@H]6O[C@H](CO)[C@@H](O)[C@H](O)[C@H]6O)[C@@](C)(CO)C5[C@H](O)C[C@]43C)[C@@H]2C1` (stereo partly specified), the “outcome” value was “inactive [at 15.1 µM]”. For `COC(=O)C1=CO[C@@H](O[C@@H]2O[C@H](CO)[C@@H](O)[C@H](O)[C@H]2O)[C@@H]2C(C)CC(=O)[C@]12O` (stereo partly specified), the “outcome” value was “inactive [at 33.1 µM]”. `CC(CC12CCCN1C(=O)C1CCCN1C2=O)OC(N)=O` (stereo unspecified) was tested, and the “activity change, negative = inhibition” value was -13.3% (inactive). With `COC1CC(O[C@H]2CC[C@@]3(C)C(=CC[C@]4(O)C3[C@H](O)[C@@H](O)[C@]3(C)[C@@H]([C@H](C)O)CC[C@@]34O)C2)OC(C)C1OC1CC(OC)C(OC2CC(OC)C(OC3OC(C)C(OC4OC(CO)C(O)C(O)C4O)C(OC)C3O)C(C)O2)C(C)O1` (stereo partly specified) the “outcome” value was “inactive [at 15.1 µM]”. In the case of `C=C1CCC(OC(C)=O)C2(C)CC3OC(=O)C(C)=C3CC12` (stereo unspecified), the “outcome” value is reported as “inactive”. `NC(=O)C(O[C@@H]1O[C@H](CO[C@@H]2O[C@H](CO)[C@@H](O)[C@H](O)[C@H]2O)[C@@H](O)[C@H](O)[C@H]1O)c1ccccc1` (stereo partly specified) was tested, and the “activity change, negative = inhibition” value was 35.7% (inactive). In the case of `C=C(C(=O)O)[C@@H]1CC[C@@]2(C)CC[C@@H](O)C(=C)C2C1` (stereo partly specified), the “activity change, negative = inhibition” value is reported as -16.9% [at 57.1 µM] (inactive). In the case of `COC(=O)C[C@H]1C(C)(C)[C@H](OC(=O)C(C)C)C2CC3=C4CC(=O)O[C@@H](c5ccoc5)[C@]4(C)CCC3[C@@]1(C)C2=O` (stereo partly specified), the “activity change, negative = inhibition” value is reported as -4.64% (inactive). With `c1ccc2c(Nc3nnc(-c4ccncc4)s3)cccc2c1` the “activity change, negative = inhibition” value was 12.8% [at 57.1 µM] (inactive). With `COc1ccc(CC(=O)NCc2ccccc2-c2ccccc2C(=O)NCCc2cccnc2)cc1` the “outcome” value was “inactive”. `CC1=C2C[C@@]3(C)C(CCC[C@@H]3C)C(O)C2(O)OC1=O` (stereo partly specified) was tested, and the “activity change, negative = inhibition” value was -2.69% [at 57.1 µM] (inactive). For `CC1(C)CC[C@]2(C(=O)O[C@@H]3O[C@H](CO)[C@@H](O)[C@H](O)[C@H]3O)CC[C@]3(C)C(=CCC4[C@@]5(C)CC[C@H](O[C@H]6O[C@H](CO)[C@@H](O)[C@H](O[C@@H]7O[C@H](CO)[C@@H](O)[C@H](O)[C@H]7O)[C@H]6O)C(C)(C)C5CC[C@]43C)[C@@H]2C1` (stereo partly specified), the “activity change, negative = inhibition” value was 12.9% [at 15.1 µM] (inactive). In the case of `C=C1C(OC(C)=O)C(=O)C2C(C)(C)C(O)CCC2(C)C1CC(OC(C)=O)/C(C)=C/COC(C)=O` (stereo unspecified), the “outcome” value is reported as “inactive [at 33.1 µM]”. For `CC(=O)NC1CC(=O)C23C(=O)NC(Cc4c[nH]c5ccccc45)C2C(C)=C(C)C(O)C3/C=C/CC(C)/C=C(/C)C(O)C1O` (stereo unspecified), the “activity change, negative = inhibition” value was 9.77% [at 15.1 µM] (inactive). For `COC(=O)C1=C[C@@H](O)[C@@H](O)[C@H](O[C@@H]2O[C@H](CO)[C@@H](O)[C@H](O)[C@H]2OC(=O)/C=C/c2ccccc2)C1`, the “activity change, negative = inhibition” value was 15.9% (inactive). `COC(=O)C(Cc1ccccc1)NC(=O)c1ccccc1` (stereo unspecified) was tested, and the “activity change, negative = inhibition” value was 13.2% [at 57.1 µM] (inactive). In the case of `Fc1ccccc1-c1nc2ccn(Cc3ccc(-c4ccc(C(F)(F)F)cc4C(F)(F)F)nn3)cc-2n1`, the “activity change, negative = inhibition” value is reported as -3.47% [at 57.1 µM] (inactive). With `C[C@@H]1O[C@@H](OC(=O)Cc2ccccc2)[C@H](O)[C@H](O)[C@H]1O` the “outcome” value was “inactive”. With `C=C1C(OC(C)=O)[C@@]23CCC4[C@](C)(C(=O)O)CCC[C@@]4(C)[C@]2(O)CC[C@H]1C3` (stereo partly specified) the “outcome” value was “inactive [at 33.1 µM]”. For `COC(=O)C1=COC(O[C@@H]2O[C@H](CO)[C@@H](O)[C@H](O)[C@H]2O)C2C(C)C(=O)CC12` (stereo partly specified), the “activity change, negative = inhibition” value was -14.2% (inactive). With `CC1=C2CC(=O)C(C)CC/C=C(\C)CC2OC1=O` (stereo unspecified) the “outcome” value was “inactive”. `C[C@H]1[C@@H](O)[C@H](O)C2[C@]3(C)C([C@@H](O)[C@H]4OC(=O)[C@@H]1[C@@]24C)[C@](C)(O)C=C[C@H]3O[C@@H]1O[C@H](CO)[C@@H](O)[C@H](O)[C@H]1O` (stereo partly specified) was tested, and the “activity change, negative = inhibition” value was 22.3% (inactive). In the case of `CC(=O)O[C@@H]1C[C@@H](C)[C@](O)(CCC2=CC(=O)OC2)[C@@]2(C)CCCC(C)(C)C12` (stereo partly specified), the “activity change, negative = inhibition” value is reported as 8.15% (inactive). In the case of `COc1c2c(c(C)c3c1C(=O)OC3)OC1(C)CC(O)C34OC(OC)(CC(O)C3(C)C1C2)OC4(C)C` (stereo unspecified), the “activity change, negative = inhibition” value is reported as -7.59% (inactive). In the case of `C[C@@H]1O[C@@H](O[C@H]2[C@H](OC(=O)[C@]34CCC(C)(C)C[C@H]3C3=CCC5[C@@]6(C)CC[C@H](O[C@@H]7O[C@H](CO[C@@H]8OC[C@H](O)[C@H](O)[C@H]8O[C@@H]8OC[C@@H](O)[C@H](O)[C@H]8O)[C@@H](O)[C@H](O)[C@H]7O)C(C)(C)C6CC[C@@]5(C)[C@]3(C)C[C@H]4O)O[C@H](CO)[C@@H](O)[C@@H]2O)[C@H](O[C@@H]2O[C@H](CO)[C@@H](O)[C@H](O)[C@H]2O)[C@H](O)[C@H]1O[C@@H]1OC[C@@H](O)[C@H](O[C@@H]2OC[C@@H](O)[C@H](O)[C@H]2O)[C@H]1O` (stereo partly specified), the “activity change, negative = inhibition” value is reported as 4.54% [at 10.7 µM] (inactive). `Cc1onc(-c2ccccc2Cl)c1C(=O)N(C)c1ccc(Cl)cc1` was tested, and the “activity change, negative = inhibition” value was -4.5% [at 57.1 µM] (inactive). For `Nc1c(-c2ccccc2)nc(Cl)c2c(O)n[nH]c(=O)c12`, the “outcome” value was “inactive”. With `C[C@@H]1C[C@@H](O)[C@@]23CO[C@]2(CO)CCC[C@@H]3[C@@]12C[C@@H](c1ccoc1)OC2=O` the “activity change, negative = inhibition” value was 13% (inactive). With `Cc1ncc(NC(=O)c2ccc(CN3CCN(C)CC3)c(C(F)(F)F)c2)cc1Nc1nccc(-c2cccnc2)n1` the “activity change, negative = inhibition” value was 76.1% [at 57.1 µM] (inactive). In the case of `CC[C@H]1OC(=O)[C@H](C)[C@@H](O[C@H]2C[C@@](C)(OC)[C@@H](O)[C@H](C)O2)C(C)[C@@H](O[C@@H]2O[C@H](C)C[C@H](N(C)C)[C@H]2O)[C@](C)(O)C[C@@H](C)CN(C)[C@H](C)[C@@H](O)[C@]1(C)O` (stereo partly specified), the “outcome” value is reported as “inactive”. `C[C@@H]1C(=O)O[C@H](C)[C@H]1C[C@@H](O)[C@](C)(O)[C@H]1CC[C@@]2(O)C3=CC(=O)[C@@H]4C[C@@H](O)[C@@H](O)C[C@]4(C)C3CC[C@]12C` (stereo partly specified) was tested, and the “activity change, negative = inhibition” value was 13.7% (inactive). With `COC(=O)C(CC1(OC(=O)C(C)C)c2ccccc2N2C(=O)C(C)(C)N(O)C21)n1cnc2ccccc2c1=O` (stereo unspecified) the “activity change, negative = inhibition” value was 65.4% (inactive). In the case of `C[C@]1(O)CC[C@@H]2C(C(=O)O)=CO[C@@H](O[C@@H]3O[C@H](CO)[C@@H](O)[C@H](O)[C@H]3O)[C@@H]21`, the “activity change, negative = inhibition” value is reported as -10.4% (inactive). In the case of `C/C=C1\[C@H](O[C@@H]2O[C@H](CO)[C@@H](O)[C@H](O)[C@H]2O)OC=C(C(=O)OCCc2ccc(O)cc2)[C@H]1CC(=O)OCCc1ccc(O)cc1`, the “outcome” value is reported as “inactive [at 15.1 µM]”. In the case of `Cc1cn2cc(CC(=O)N3CCC4(CC3)CN(Cc3ccc(-n5nccn5)cc3Cl)C4)nc2s1`, the “activity change, negative = inhibition” value is reported as 11.8% [at 57.1 µM] (inactive). With `O=C(Nc1ccc(N2CCC(C(=O)N3CCOCC3)CC2)cc1)c1cnc(Oc2ccccc2)nc1` the “outcome” value was “inactive”. In the case of `COC(=O)[C@@H](NC(=O)[C@H](CC(C)C)NC(=O)N(Cc1ccccc1)C[C@@H](O)[C@H](Cc1ccccc1)NC(=O)OC(C)(C)C)C(C)C`, the “activity change, negative = inhibition” value is reported as 6.86% [at 10.7 µM] (inactive).
